Test results published in PubChem BioAssay (NCI).
Compounds without any hit were thinned out: in the full panel of roughly 83,000, 20% have a hit.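 Single-concentration screen, 48 h exposure, 96-well plates. Endpoint: percent growth. Below 10 = active.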 Activity calls are given as the source filed them.

Assays:
Experiment in all cases: NCI-60 one-dose screen, 48 h (100 = growth as untreated, 0 = no growth, -100 = all killed)
SK-MEL-2 melanoma = conditions: 10 µM unless noted
EKVX NSCLC = conditions: 10 µM
SN12C renal = conditions: 10 µM unless noted
UO-31 renal = conditions: 10 µM unless noted
TK-10 renal = conditions: 10 µM unless noted
ACHN renal = conditions: 10 µM unless noted
A498 renal = conditions: 10 µM unless noted
CCRF-CEM leukemia = conditions: 10 µM
MOLT-4 leukemia = conditions: 10 µM unless noted
CAKI-1 renal = conditions: 10 µM unless noted

Measured: growth

COc1ccc(Cn2cc3c(c2-c2ccc(O)cc2)CCc2cnoc2-3)cc1
active: A498 renal -1.96%
inactive: SK-MEL-2 melanoma 43.7% | EKVX NSCLC 28.3% | SN12C renal 40.8% | UO-31 renal 35.4% | TK-10 renal 72.8% | ACHN renal 34.1% | CCRF-CEM leukemia 14.1% | MOLT-4 leukemia 24.3%

COc1ccc(C(=O)c2no[n+]([O-])c2C(=O)c2ccc(OC)cc2)cc1
active: UO-31 renal -100% | TK-10 renal 5.22% | ACHN renal -47% | CCRF-CEM leukemia -68.7% | MOLT-4 leukemia -80.1%
inactive: SK-MEL-2 melanoma 93% | EKVX NSCLC 64.8% | SN12C renal 72.5% | A498 renal 116%

COc1ccc(/C=C(/C(=O)N2CCN(c3ccc(C)cc3)CC2)c2cc(OC)c(OC)c(OC)c2)cc1N
active: A498 renal -11.1%
inactive: SK-MEL-2 melanoma 23.7% | EKVX NSCLC 45.5% | SN12C renal 28.8% | UO-31 renal 51.2% | TK-10 renal 76.7% | ACHN renal 30.5% | CCRF-CEM leukemia 13.4%

COc1ccc(/C(=C(\c2ccccc2)[N+](=O)[O-])c2ccc(OCCN3CCCC3)cc2)cc1
inactive: SK-MEL-2 melanoma 79.4% | EKVX NSCLC 96.9% | SN12C renal 83.4% | UO-31 renal 28.1% | TK-10 renal 80.4% | ACHN renal 75.4% | CAKI-1 renal 76.9% | MOLT-4 leukemia 71.9%

COc1ccc(/C=C(/C(=O)N2CCCCC2)c2cc(OC)c(OC)c(OC)c2)cc1
active: A498 renal -2.33%
inactive: SK-MEL-2 melanoma 28.5% | EKVX NSCLC 42.5% | SN12C renal 39.2% | UO-31 renal 48.2% | TK-10 renal 77.3% | ACHN renal 49% | CCRF-CEM leukemia 14.1% | MOLT-4 leukemia 30.9%

N=c1c2c(=O)n3c(nc2nc2sc4ccc(Cl)cc4n12)-c1ccccc1Sc1ccccc1-3
inactive: SN12C renal 21.4% | TK-10 renal 47% | A498 renal 47.1% | CCRF-CEM leukemia 12.5%
active: SK-MEL-2 melanoma 7.77% | EKVX NSCLC 9.46% | UO-31 renal -5.37% | CAKI-1 renal 6.62% | MOLT-4 leukemia 8.17%

Cc1ncc(C(=O)Nc2ccc(CN3CCN(C)CC3)c(C(F)(F)F)c2)cc1C#Cc1c(N)ncc2ccccc12
active: SK-MEL-2 melanoma -76.9% | EKVX NSCLC -89.5% | SN12C renal -99.1% | UO-31 renal -99.1% | TK-10 renal -99.4% | CAKI-1 renal 2.22% | A498 renal -98% | MOLT-4 leukemia -67.6%

CC[C@H](Nc1ncnc2nc[nH]c12)c1nc2cccc(NCc3ccc(C(=O)NO)o3)c2c(=O)n1-c1ccccc1
inactive: SK-MEL-2 melanoma 102% | EKVX NSCLC 110% | SN12C renal 95.2% | UO-31 renal 79% | TK-10 renal 84.1% | A498 renal 97% | CCRF-CEM leukemia 88.7% | MOLT-4 leukemia 97.8%

O=Nc1c(-c2c(O)[nH]c3cc(Br)ccc23)[nH]c2ccccc12
inactive: EKVX NSCLC 29.8% | SN12C renal 16.7%
active: SK-MEL-2 melanoma -66.5% | UO-31 renal -28.9% | ACHN renal 0.906% | CAKI-1 renal 2.36% | A498 renal -82% | CCRF-CEM leukemia -6.73% | MOLT-4 leukemia -68.9%

Ic1ccc(SSc2ccc(I)cc2)cc1
inactive: SK-MEL-2 melanoma 105% | EKVX NSCLC 99.9% | SN12C renal 71.3% | UO-31 renal 60.5% | TK-10 renal 84.4% | ACHN renal 113% | MOLT-4 leukemia 32%

COc1cc(OC)cc(-c2ccc(-c3ccc(C(=N)N)cc3)s2)c1
active: SK-MEL-2 melanoma -58.3% | EKVX NSCLC -83.6% | SN12C renal -76.9% | UO-31 renal -78% | TK-10 renal -83.7% | CAKI-1 renal -93.7% | A498 renal -92% | CCRF-CEM leukemia -59.7% | MOLT-4 leukemia -48.8%

COCn1c(C(=O)OC)cc2oc(/C=C3/SC(=S)N(N)C3=O)cc21
inactive: SK-MEL-2 melanoma 96.9% | EKVX NSCLC 91.8% | SN12C renal 121% | UO-31 renal 95.7% | ACHN renal 110% | A498 renal 54% | CCRF-CEM leukemia 98.1%

COC(=O)c1ccc(C(=Nc2ccc(N(C)C(=O)CN3CCN(C)CC3)cc2)c2c(O)[nH]c3ccc(C(=O)OC)cc23)cc1
inactive: SK-MEL-2 melanoma 47.7% | EKVX NSCLC 64.3% | SN12C renal 17.3% | UO-31 renal 38.3% | ACHN renal 18.6% | CAKI-1 renal 11.9% | A498 renal 18.2% | CCRF-CEM leukemia 12.3% | MOLT-4 leukemia 14.8%

COc1cccc(CNC(=O)c2cccc(C3CC(=O)c4c(cc(OC)c(OC)c4OC)O3)c2)c1 (stereo not given)
inactive: SK-MEL-2 melanoma 38.5% | EKVX NSCLC 72.4% | SN12C renal 72.7% | UO-31 renal 51.6% | TK-10 renal 87.7% | CAKI-1 renal 77.3% | A498 renal 81.7% | MOLT-4 leukemia 67%

c1ccc(Nc2ncc3c(n2)-c2cccn2CC3)cc1
inactive: SK-MEL-2 melanoma 101% | EKVX NSCLC 66.2% | SN12C renal 85.7% | UO-31 renal 49.1% | ACHN renal 74.4% | CAKI-1 renal 72.4% | CCRF-CEM leukemia 102% | MOLT-4 leukemia 99.4%
